ChEMBL document CHEMBL1961873, “Compounds: GSK PKIS; Assays: Nanosyn kinase panel” (2012)

Columns and labels:
[1] = target: T1, Inhibitor of nuclear factor kappa-B kinase subunit epsilon (Homo sapiens) (UniProt Q14164); details: at 1 µM;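 further: reported values are averaged percent inhibition figures against human IKKε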
T1 sequence (whole entry): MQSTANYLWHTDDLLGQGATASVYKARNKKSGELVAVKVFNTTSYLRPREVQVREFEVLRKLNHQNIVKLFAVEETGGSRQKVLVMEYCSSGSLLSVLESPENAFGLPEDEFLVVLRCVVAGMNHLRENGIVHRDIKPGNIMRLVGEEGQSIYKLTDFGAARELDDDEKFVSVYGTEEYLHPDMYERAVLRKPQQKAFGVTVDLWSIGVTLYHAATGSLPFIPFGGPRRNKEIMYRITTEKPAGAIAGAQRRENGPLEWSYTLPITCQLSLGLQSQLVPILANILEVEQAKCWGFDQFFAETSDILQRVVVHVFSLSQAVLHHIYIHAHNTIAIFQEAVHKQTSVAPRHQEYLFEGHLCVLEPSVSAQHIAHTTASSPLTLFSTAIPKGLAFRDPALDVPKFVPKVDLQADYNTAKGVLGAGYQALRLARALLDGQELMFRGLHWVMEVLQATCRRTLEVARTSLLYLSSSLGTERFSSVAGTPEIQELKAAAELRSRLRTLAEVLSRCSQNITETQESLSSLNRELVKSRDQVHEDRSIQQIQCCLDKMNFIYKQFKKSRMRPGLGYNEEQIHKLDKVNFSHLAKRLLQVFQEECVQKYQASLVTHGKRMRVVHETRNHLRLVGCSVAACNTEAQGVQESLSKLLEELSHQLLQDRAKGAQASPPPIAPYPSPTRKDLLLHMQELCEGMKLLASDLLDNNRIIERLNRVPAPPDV

[2] = target: T2, Serine/threonine-protein kinase Nek1 (Homo sapiens) (UniProt Q96PY6); details: at 0.1 µM
T2 sequence (whole entry): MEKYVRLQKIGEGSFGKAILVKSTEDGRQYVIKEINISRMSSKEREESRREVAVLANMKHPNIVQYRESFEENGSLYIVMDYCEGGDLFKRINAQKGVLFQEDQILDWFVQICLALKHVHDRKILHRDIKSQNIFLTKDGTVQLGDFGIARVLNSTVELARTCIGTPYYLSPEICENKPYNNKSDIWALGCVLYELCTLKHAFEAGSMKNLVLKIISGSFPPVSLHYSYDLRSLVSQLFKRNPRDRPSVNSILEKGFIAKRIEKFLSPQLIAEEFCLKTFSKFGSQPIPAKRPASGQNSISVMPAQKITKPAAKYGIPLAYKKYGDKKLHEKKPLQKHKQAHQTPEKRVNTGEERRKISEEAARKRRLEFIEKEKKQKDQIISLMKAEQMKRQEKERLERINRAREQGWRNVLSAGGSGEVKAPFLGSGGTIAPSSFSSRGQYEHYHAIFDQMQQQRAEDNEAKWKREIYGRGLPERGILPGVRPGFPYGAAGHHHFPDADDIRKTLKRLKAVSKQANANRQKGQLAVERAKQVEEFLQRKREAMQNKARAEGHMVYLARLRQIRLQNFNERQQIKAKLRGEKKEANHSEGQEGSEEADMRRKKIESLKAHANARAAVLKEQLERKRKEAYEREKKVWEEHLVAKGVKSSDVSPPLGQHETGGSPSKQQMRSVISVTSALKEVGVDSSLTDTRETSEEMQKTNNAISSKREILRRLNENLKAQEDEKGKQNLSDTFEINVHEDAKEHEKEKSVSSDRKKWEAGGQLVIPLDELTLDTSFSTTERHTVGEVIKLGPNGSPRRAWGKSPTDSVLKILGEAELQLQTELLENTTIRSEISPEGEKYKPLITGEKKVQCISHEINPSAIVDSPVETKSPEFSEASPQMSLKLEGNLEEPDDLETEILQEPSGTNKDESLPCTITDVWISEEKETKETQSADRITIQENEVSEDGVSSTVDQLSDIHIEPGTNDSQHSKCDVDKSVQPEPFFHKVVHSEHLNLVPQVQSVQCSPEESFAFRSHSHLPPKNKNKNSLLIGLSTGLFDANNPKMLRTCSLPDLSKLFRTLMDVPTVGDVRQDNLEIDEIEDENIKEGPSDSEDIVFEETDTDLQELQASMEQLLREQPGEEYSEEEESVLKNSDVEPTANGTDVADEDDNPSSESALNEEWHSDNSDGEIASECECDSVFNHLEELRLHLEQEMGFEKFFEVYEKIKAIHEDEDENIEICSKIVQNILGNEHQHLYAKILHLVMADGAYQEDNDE

[3] = target: T2, Serine/threonine-protein kinase Nek1 (Homo sapiens); details: at 1 µM
[4] = target: T3, Serine/threonine-protein kinase Nek2 (Homo sapiens) (UniProt P51955); details: at 0.1 µM
T3 sequence (whole entry): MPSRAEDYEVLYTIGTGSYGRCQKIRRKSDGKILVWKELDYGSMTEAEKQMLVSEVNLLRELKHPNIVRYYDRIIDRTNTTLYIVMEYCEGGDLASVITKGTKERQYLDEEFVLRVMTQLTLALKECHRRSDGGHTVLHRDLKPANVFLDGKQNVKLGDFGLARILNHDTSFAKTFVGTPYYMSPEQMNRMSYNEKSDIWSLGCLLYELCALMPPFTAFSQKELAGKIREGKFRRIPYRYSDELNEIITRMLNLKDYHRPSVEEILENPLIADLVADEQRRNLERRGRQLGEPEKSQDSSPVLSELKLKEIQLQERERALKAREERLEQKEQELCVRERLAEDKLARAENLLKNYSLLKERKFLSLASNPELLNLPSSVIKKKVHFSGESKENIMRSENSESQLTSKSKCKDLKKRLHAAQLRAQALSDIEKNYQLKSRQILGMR

[5] = target: T3, Serine/threonine-protein kinase Nek2 (Homo sapiens); details: at 1 µM
[6] = target: Serine/threonine-protein kinase Nek6 (Homo sapiens) (UniProt Q9HC98); details: at 0.1 µM
Chain of Serine/threonine-protein kinase Nek6 (Homo sapiens) (Q9HC98 whole entry): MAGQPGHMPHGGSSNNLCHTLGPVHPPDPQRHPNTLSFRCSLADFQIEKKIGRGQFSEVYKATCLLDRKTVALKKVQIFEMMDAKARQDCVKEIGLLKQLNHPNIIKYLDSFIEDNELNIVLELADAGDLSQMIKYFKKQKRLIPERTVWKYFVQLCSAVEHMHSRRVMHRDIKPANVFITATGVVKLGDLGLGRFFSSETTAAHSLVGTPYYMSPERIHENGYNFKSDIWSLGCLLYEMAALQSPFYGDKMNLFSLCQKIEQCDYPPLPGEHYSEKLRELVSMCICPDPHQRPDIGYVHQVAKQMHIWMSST

[7] = target: Serine/threonine-protein kinase Nek6 (Homo sapiens) (UniProt Q9HC98); details: at 1 µM
[8] = target: Serine/threonine-protein kinase Nek7 (Homo sapiens) (UniProt Q8TDX7); details: at 0.1 µM
Chain of Serine/threonine-protein kinase Nek7 (Homo sapiens) (Q8TDX7 whole entry, looked up): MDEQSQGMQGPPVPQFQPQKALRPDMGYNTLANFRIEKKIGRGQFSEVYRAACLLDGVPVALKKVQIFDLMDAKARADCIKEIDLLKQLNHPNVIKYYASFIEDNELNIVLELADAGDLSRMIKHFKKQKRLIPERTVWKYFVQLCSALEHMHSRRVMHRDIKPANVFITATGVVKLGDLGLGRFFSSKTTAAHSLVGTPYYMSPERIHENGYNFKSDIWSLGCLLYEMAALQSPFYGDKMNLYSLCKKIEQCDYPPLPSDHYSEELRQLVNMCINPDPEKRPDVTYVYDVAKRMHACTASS

[9] = target: Serine/threonine-protein kinase Nek7 (Homo sapiens) (UniProt Q8TDX7); details: at 1 µM
[10] = target: T4, Serine/threonine-protein kinase Nek9 (Homo sapiens) (UniProt Q8TD19); details: at 0.1 µM
T4 sequence (whole entry): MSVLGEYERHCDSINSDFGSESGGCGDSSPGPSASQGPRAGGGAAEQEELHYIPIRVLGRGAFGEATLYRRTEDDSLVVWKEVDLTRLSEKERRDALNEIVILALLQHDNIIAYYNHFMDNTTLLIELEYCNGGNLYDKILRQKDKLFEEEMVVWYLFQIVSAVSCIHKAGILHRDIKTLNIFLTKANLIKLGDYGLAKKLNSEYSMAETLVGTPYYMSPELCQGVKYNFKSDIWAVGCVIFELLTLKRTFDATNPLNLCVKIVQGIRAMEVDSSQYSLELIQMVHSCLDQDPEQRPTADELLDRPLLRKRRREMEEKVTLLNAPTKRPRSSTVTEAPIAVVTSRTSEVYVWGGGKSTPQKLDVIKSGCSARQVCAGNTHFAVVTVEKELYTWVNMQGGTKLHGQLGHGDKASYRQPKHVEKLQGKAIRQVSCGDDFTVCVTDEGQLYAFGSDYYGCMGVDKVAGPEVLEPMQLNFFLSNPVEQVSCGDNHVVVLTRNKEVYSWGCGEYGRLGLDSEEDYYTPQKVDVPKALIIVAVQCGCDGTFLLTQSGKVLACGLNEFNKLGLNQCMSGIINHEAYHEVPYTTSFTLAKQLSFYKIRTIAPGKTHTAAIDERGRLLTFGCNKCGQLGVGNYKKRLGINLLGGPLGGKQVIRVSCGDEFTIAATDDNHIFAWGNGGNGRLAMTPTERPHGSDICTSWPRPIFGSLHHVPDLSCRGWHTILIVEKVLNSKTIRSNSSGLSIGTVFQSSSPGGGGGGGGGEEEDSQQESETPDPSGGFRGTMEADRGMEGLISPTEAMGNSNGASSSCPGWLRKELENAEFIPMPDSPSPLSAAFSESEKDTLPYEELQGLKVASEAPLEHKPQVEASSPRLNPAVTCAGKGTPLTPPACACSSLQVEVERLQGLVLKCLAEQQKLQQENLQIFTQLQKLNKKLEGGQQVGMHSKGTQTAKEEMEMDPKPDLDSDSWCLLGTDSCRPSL

[11] = target: T4, Serine/threonine-protein kinase Nek9 (Homo sapiens); details: at 1 µM
[12] = target: Serine/threonine-protein kinase PLK1 (Homo sapiens) (UniProt P53350); details: at 0.1 µM
Chain of Serine/threonine-protein kinase PLK1 (Homo sapiens) (P53350 whole entry): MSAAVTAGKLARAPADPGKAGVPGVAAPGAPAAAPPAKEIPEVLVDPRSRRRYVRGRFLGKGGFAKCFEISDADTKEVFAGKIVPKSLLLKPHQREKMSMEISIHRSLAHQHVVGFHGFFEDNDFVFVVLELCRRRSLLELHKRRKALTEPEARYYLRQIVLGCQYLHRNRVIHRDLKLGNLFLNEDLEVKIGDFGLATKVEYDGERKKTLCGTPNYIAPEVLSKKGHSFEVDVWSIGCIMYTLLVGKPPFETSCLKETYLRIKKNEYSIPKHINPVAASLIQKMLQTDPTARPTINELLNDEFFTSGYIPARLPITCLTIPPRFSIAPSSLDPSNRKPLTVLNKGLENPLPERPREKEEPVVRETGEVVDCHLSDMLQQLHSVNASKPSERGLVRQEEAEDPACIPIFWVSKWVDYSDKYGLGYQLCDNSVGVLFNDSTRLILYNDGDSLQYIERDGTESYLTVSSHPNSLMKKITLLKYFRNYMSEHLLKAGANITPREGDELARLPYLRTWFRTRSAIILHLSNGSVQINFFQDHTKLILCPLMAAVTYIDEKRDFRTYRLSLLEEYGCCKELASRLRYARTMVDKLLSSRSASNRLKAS

[13] = target: Serine/threonine-protein kinase PLK1 (Homo sapiens) (UniProt P53350); details: at 1 µM
[14] = target: T5, Dual specificity protein kinase TTK (Homo sapiens) (UniProt P33981); details: at 0.1 µM
T5 sequence (whole entry): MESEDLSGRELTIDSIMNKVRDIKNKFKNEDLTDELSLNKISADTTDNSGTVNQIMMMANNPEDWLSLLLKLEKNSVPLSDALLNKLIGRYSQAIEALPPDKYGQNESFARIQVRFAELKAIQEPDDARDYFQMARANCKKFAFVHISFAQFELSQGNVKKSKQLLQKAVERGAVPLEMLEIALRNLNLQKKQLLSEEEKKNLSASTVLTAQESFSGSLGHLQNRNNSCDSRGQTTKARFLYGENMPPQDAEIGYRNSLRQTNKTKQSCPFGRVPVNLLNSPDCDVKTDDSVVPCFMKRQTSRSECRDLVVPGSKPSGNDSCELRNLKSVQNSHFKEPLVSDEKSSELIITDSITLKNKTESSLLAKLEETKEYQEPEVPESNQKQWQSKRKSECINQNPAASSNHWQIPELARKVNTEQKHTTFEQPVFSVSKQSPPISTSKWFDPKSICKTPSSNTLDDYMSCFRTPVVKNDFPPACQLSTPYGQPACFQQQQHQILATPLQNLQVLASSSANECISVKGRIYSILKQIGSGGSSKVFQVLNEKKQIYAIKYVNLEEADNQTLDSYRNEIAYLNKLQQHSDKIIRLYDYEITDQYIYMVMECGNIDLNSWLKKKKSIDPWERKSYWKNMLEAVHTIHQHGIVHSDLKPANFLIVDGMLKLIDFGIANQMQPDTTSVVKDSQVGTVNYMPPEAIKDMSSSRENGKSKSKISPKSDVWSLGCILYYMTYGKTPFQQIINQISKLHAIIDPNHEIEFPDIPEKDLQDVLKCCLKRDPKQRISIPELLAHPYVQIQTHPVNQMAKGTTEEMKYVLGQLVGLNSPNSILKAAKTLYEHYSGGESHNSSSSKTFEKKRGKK

[15] = tested on: T6, Receptor-type tyrosine-protein kinase FLT3 (Homo sapiens), P36888 [D835Y]; details: at 1 µM
T6 sequence (whole entry): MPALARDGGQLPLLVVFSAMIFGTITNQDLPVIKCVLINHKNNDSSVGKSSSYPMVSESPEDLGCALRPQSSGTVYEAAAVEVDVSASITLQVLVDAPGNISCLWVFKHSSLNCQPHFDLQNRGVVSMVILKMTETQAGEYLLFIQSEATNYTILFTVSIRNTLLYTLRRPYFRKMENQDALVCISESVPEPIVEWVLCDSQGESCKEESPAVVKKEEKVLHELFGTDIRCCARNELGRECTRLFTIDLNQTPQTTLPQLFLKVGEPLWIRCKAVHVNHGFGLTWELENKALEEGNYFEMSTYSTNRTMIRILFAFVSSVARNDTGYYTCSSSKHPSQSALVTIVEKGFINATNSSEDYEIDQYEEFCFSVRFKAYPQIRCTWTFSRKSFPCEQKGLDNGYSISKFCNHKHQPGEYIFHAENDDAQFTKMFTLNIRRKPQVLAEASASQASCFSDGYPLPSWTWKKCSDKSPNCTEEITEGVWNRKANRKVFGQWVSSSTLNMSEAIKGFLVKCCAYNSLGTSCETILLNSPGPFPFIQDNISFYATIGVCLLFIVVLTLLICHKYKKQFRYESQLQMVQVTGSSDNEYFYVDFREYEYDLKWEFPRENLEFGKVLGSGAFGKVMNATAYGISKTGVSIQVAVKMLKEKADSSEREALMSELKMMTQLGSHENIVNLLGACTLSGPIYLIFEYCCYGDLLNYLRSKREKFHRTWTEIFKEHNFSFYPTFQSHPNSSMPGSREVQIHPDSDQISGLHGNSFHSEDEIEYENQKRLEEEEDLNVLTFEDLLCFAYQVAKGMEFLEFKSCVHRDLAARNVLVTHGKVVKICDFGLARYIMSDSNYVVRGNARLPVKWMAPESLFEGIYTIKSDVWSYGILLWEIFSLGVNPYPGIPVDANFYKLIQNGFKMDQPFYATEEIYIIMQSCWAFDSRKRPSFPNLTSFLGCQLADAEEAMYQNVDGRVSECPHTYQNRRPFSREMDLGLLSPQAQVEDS

[16] = target: Vascular endothelial growth factor receptor 3 (Homo sapiens) (UniProt P35916); details: at 0.1 µM
Chain of Vascular endothelial growth factor receptor 3 (Homo sapiens) (P35916 whole entry): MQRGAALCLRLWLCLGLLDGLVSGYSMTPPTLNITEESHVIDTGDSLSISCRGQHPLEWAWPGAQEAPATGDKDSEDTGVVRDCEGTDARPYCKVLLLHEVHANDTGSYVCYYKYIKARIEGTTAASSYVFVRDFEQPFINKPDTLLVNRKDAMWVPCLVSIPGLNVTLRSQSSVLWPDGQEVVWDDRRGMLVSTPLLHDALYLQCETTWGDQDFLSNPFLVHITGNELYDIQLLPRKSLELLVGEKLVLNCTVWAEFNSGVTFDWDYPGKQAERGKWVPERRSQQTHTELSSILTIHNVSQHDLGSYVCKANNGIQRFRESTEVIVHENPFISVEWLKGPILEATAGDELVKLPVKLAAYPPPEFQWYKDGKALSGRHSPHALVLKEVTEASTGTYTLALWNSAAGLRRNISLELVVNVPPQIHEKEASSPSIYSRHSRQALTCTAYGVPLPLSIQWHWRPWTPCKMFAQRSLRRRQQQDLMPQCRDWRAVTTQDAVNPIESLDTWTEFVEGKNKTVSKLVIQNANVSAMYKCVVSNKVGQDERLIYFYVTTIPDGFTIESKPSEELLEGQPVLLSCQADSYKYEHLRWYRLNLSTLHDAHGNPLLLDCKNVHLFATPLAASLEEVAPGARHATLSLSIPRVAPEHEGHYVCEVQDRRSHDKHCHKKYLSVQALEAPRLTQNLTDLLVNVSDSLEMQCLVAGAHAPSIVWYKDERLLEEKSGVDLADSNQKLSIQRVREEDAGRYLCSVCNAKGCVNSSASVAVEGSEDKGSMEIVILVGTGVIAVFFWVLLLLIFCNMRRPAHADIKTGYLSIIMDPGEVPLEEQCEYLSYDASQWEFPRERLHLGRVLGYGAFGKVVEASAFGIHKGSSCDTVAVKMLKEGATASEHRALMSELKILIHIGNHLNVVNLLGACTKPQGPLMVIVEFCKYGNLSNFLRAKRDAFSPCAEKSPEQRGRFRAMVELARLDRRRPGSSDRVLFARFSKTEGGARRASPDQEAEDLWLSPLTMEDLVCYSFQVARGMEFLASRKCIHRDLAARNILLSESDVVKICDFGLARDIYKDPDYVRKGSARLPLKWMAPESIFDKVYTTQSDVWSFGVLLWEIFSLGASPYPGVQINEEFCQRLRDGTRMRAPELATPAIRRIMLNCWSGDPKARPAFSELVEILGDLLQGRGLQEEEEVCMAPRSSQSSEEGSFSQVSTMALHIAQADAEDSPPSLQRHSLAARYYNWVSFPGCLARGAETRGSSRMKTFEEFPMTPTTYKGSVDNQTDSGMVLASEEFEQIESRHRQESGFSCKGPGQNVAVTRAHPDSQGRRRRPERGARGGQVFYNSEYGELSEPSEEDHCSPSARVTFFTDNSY

[17] = target: Vascular endothelial growth factor receptor 3 (Homo sapiens) (UniProt P35916); details: at 1 µM
[18] = target: Macrophage colony-stimulating factor 1 receptor (Homo sapiens) (UniProt P07333); details: at 0.1 µM
Chain of Macrophage colony-stimulating factor 1 receptor (Homo sapiens) (P07333 whole entry): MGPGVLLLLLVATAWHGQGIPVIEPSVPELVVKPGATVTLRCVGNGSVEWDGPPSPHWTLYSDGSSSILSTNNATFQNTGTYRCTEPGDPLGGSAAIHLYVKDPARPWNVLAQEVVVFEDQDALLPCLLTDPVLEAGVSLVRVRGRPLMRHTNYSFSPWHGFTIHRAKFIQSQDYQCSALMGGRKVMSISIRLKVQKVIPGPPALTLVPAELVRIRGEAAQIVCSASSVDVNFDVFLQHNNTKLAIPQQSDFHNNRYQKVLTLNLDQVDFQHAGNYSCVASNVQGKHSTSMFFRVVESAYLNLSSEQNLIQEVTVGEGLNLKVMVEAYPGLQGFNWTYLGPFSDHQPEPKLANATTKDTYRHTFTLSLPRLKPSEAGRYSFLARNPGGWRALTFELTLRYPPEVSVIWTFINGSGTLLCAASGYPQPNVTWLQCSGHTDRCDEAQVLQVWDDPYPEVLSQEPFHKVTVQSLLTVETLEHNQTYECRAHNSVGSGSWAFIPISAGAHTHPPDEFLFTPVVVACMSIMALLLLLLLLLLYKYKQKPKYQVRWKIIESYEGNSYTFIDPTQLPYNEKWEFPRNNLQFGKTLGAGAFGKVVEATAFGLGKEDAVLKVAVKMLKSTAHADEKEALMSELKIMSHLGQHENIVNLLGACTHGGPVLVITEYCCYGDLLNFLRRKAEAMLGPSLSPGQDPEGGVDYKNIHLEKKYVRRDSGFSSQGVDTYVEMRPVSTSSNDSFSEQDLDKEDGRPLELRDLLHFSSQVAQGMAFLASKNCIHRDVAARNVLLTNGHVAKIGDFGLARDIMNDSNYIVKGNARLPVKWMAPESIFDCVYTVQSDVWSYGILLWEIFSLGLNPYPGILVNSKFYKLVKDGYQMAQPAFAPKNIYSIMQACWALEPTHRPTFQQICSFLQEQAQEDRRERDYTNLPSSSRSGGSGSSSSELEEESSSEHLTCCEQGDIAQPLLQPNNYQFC

[19] = target: Macrophage colony-stimulating factor 1 receptor (Homo sapiens) (UniProt P07333); details: at 1 µM
[20] = target: Tyrosine-protein kinase Fyn (Homo sapiens) (UniProt P06241); details: at 0.1 µM
Chain of Tyrosine-protein kinase Fyn (Homo sapiens) (P06241 2-537 limits assumed): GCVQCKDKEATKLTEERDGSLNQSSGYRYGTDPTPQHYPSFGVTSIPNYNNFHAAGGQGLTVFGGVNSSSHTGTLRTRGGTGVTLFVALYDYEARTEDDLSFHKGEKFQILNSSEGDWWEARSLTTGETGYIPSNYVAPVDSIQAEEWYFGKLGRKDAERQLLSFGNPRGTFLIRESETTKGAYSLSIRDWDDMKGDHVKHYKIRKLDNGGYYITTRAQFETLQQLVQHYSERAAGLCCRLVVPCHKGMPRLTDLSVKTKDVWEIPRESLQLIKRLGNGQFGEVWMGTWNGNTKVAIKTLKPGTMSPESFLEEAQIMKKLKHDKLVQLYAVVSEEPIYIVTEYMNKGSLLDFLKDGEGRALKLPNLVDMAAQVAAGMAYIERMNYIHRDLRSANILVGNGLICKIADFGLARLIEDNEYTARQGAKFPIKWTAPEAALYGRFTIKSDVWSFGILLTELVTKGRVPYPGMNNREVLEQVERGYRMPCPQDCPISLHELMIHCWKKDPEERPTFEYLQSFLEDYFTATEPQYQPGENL

Compound	inhibition [1]	inhibition [2]	inhibition [3]	inhibition [4]	inhibition [5]	inhibition [6]	inhibition [7]	inhibition [8]	inhibition [9]	inhibition [10]	inhibition [11]	inhibition [12]	inhibition [13]	inhibition [14]	inhibition [15]	inhibition [16]	inhibition [17]	inhibition [18]	inhibition [19]	inhibition [20]
Fc1ccc(-c2nn3ncccc3c2-c2ccnc(Nc3ccc4c(c3)OCCO4)n2)cc1	7.06%	2.45%	1.02%	5.03%	4.48%	0.64%	3.68%	6.98%	4.83%	6.56%	12%	3.5%	28.8%	8.44%	2.87%	7.5%	47.7%	14.4%	59.1%	47%
Cc1ccc(O)cc1Nc1ccnc2cc(-c3ccccn3)ccc12	4.69%	2.99%	2.32%	5.83%	4.75%	5.8%	-1.66%	3.67%	3.3%	2.78%	-1.26%	3.38%	4.98%	6.34%	4.47%	62.5%	88.8%	4.3%	20.4%	55.6%
Fc1ccc(-c2nn3ccccc3c2-c2ccncc2)cc1	0.04%	1.98%	1.91%	1.2%	1.45%	0.37%	1.47%	3.72%	2.56%	5.49%	1.86%	1.11%	0.66%	1.74%	1.27%	-0.54%	1.83%	-0.59%	7.67%	0.52%
